# Laboratory results as given in PubChem BioAssay AID1508608 (The Scripps Research Institute Molecular Screening Center, 2020).
# The whole screen tested about 2,300 compounds, of which about 20 (0.9%) were called active. What follows is part of a selection rich in actives, with near analogues and random picks from the rest. A number with no mark means an inactive call.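 How the source made its calls: active means mean activation across replicates above 26.72%, the hit cutoff set for this confirmation screen; inactive means the rest.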
# Target: G-protein coupled receptor 151 (Homo sapiens) (UniProt Q8TDV0)
# Test: GPR151 agonism via beta-arrestin recruitment – cell-based, PathHunter beta-arrestin, luminescence, set 2, confirmation (AID 1508608);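 further: 0% = plate median of compound wells and 100% = EA reagent high control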
# Conditions: GPR151 PathHunter beta-arrestin cells, 90 min, at 11.2 µM, stronger effect = higher value, 100% = signal from added EA reagent
# Sequence of G-protein coupled receptor 151 (Homo sapiens) (Q8TDV0 whole entry, looked up): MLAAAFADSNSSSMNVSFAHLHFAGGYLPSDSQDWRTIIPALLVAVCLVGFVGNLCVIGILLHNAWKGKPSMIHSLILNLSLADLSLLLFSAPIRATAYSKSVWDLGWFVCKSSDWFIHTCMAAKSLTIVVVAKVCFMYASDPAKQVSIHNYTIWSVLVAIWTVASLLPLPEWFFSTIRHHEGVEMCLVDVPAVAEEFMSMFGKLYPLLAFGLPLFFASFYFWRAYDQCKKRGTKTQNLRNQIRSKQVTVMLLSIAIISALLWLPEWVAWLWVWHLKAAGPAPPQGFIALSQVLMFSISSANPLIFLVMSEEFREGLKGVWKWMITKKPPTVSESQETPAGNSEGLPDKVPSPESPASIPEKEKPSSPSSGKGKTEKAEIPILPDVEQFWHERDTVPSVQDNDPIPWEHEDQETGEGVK
row,SMILES,activation
1,CC1=C(C(=O)OCC(C)C)C(c2ccc(Cl)cc2Cl)NC(=O)N1 (centres undefined),1.8%
2,O=C(O)CNC(=O)/C=C/c1ccccc1Cl,-5.28%
3,O=C1OC(c2ccc(Br)cc2)=N/C1=C\c1ccc(Br)cc1,0.61%
4,O=C(Nc1cc(C(F)(F)F)ccc1Cl)c1ccc(C(=O)C(=O)c2ccccc2)cc1,-1.66%
5,CCOC(=O)CCN(Cc1ccccc1F)S(=O)(=O)c1ccc([N+](=O)[O-])cc1,-3.3%
6,Clc1ccc(-n2ncc3c(NCc4ccco4)ncnc32)cc1,3.54%
7,N/C(=N\OC(=O)CCCN1C(=O)c2ccccc2C1=O)c1ccccn1,10.3%
8,COc1ccc(-n2nc3c(c2NC(=O)c2c(F)cccc2F)CS(=O)(=O)C3)cc1,-1.16%
9,COc1ccc(/C=N/NC(=O)COc2c(OC)cc([N+](=O)[O-])cc2[N+](=O)[O-])c(O)c1,-9.14%
10,O=C1C2CCCN2C(c2ccco2)N1c1ccc(F)cc1 (centres undefined),2.43%
11,COc1ccc(CCNc2ccnc(Nc3ccc(-n4ccnc4)cc3)n2)cc1,38.8% (active)
12,COc1ccc2c(c1)N(C)/C(=c1/s/c(=c3/sc4nc5ccccc5n4c3=O)n(C)c1=O)S2,5.91%
13,COc1ccc(CCn2c(-c3ccc(Cl)cc3)csc2=Nc2ccc(F)cc2)cc1OC,2.13%
14,CCC[n+]1c(/C=C2\Sc3ccccc3N2CC)ccc2ccccc21,15.4%
15,O=C(CSc1nnc(Cc2cc(=O)[nH]c(=O)[nH]2)n1-c1ccccc1)NC1CCCC1,2.56%
16,O=C(NCC1CCC2(CCN(C(=O)Cc3cccc(F)c3)CC2)O1)c1ccccc1F (centres undefined),0.36%
17,CCOC(=O)C1=C(C)N=c2s/c(=C\c3cc(C)n(-c4ccc(C(=O)OCC)cc4)c3C)c(=O)n2C1c1ccc(OC)c(OC)c1 (centres undefined),1.8%
18,Cc1ccc(S(=O)(=O)N(CC(=O)N2CCOCC2)CC(=O)N2CCOCC2)cc1,7.51%
19,CC1=C(C(=O)OCc2ccco2)C(c2ccc(F)cc2)NC(=O)N1 (centres undefined),3.69%
20,CCOc1ccc(-c2ccc(/C=C3/C(=N)N4C=C(C)SC4=NC3=O)o2)c([N+](=O)[O-])c1,-0.37%
21,COc1ccc(C2C3=C(CCCC3=O)Nc3nc(SC)nn32)c(OC)c1 (centres undefined),1.74%
22,CCN(CC)S(=O)(=O)c1ccc(-c2csc(=Nc3ccccc3OC)n2CC)cc1,28.4% (active)
23,Clc1nc(NCc2ccccc2)c2ncn(-c3ccccc3)c2n1,-0.22%
24,O=C(Cn1c(=O)n(Cc2ccccc2Cl)c(=O)c2cccnc21)Nc1ccc(F)cc1,-1.3%
25,CC(C)C(NS(=O)(=O)c1cccc2nsnc12)C(=O)NC1CCCC1 (centres undefined),-3.04%
26,COc1ccccc1-c1nnc(C2CCN(S(=O)(=O)c3cccc(C#N)c3)CC2)o1,-0.51%
27,c1ccc(Oc2nc(NC3CC3)c3ncn(-c4ccsc4)c3n2)cc1,38.7% (active)

row,SMILES,activation
1,Cc1ccc(CN2CCN(Cc3ccc4cc(F)ccc4n3)CC2CCO)o1 (centres undefined),4.51%
2,CCc1ccc(C2=CC(c3ccc(OC)c(OC)c3)n3ncnc3N2)cc1 (centres undefined),0.38%
3,COc1cccc(NC2c3ccccc3C(=O)N2c2cccnc2)c1 (centres undefined),0.11%
4,CCc1c(C)nc2c(C(=O)NCCc3ccccc3)c[nH]n2c1=O,1.59%
5,COc1cc(C2=N/C(=C\c3cccc(F)c3)C(=O)O2)cc(OC)c1OC,0.44%
6,O=C(O)c1ccc(Sc2ccc(Br)cc2)c([N+](=O)[O-])c1,-1.52%
7,CCN(CC)CCNC1=CC(=O)OC12CCCCC2,-1.78%
8,CN1CCN(C(CNS(=O)(=O)c2ccccc2)c2cccnc2)CC1 (centres undefined),-1.58%
9,OCCC1CN(Cc2ccc3nonc3c2)CCN1Cc1ccc(F)c(F)c1 (centres undefined),11.5%
10,O=C(CCCn1c2ccccc2c(=O)c2ccccc21)Nc1cccc(Cl)c1,6.83%
11,CCOC(=O)C1=NN=C2C(=O)N(c3ccccc3)C(=O)C12 (centres undefined),0.79%
12,COc1cc(NC(=O)c2nn3c(C(F)(F)F)cc(-c4ccco4)nc3c2Cl)c(OC)cc1Cl,-0.24%
13,Cc1cccc(N(CCCN2C(=O)c3cccc4cccc(c34)C2=O)C(=O)c2cccs2)c1,2.61%
14,CC(=O)c1cccc(NC(=O)Oc2ccccc2)c1,2.16%
15,COc1ccccc1C1SC(NC(C)=O)=NN1C(C)=O (centres undefined),4.02%
16,CC1=C(C(=O)NCCN2Cc3ccccc3OC(c3ccccc3F)C2)OCCO1 (centres undefined),2.76%
17,COc1ccc(C(=O)N(c2ccc(C)cc2)S(=O)(=O)c2ccc(C)cc2)cc1OC,6.29%
18,COc1ccc(NC(=O)c2cc3c(CO)cnc(C)c3oc2=N)cc1Cl,-0.43%
19,COc1ccc(CCN2C(=O)c3cccnc3C2=O)cc1OC,2.67%
20,C#CCOc1c(Br)cc(C=O)cc1OC,-0.43%
21,CC(=O)C1C(c2cccc([N+](=O)[O-])c2)c2c(n[nH]c2C)CC1(C)O (centres undefined),0.19%
22,COc1ccc(CCNc2ncnc3c2oc2ccccc23)cc1OC,44.3% (active)
23,COc1ccc(OC)c(S(=O)(=O)NCCc2csc(-c3cccnc3)n2)c1,-1.44%
24,CC(C)c1ccc(Cn2ccc3c4c(N)nc(NC5CC5)nc4ccc32)cc1,104% (active)
25,COc1ccc(C(=O)NC(C)c2csc(C)n2)cc1OC1CCN(C(C)=O)CC1 (centres undefined),1.6%
26,CC(C)CC(NC(=O)C(C)NC(=O)CNC(=O)C(NC=O)C(C)C)C(=O)NC(C)C(=O)NC(C(=O)NC(C(=O)NC(C(=O)NC(Cc1c[nH]c2ccccc12)C(=O)NC(CC(C)C)C(=O)NC(Cc1c[nH]c2ccccc12)C(=O)NC(CC(C)C)C(=O)NC(Cc1c[nH]c2ccccc12)C(=O)NC(CC(C)C)C(=O)NC(Cc1c[nH]c2ccccc12)C(=O)NCCO)C(C)C)C(C)C)C(C)C (centres undefined),101% (active)
27,CCOc1ccc(NC(=O)CN2CCN(CC(=O)Nc3ccc(N(C)C)cc3)CC2)cc1,-2.91%
